# According to the supplement of paper PMC11732987, “Enantioselective OTUD7B fragment discovery through chemoproteomics screening and high-throughput optimisation” (Communications Chemistry, 2025):
# Unmarked numbers belong to inactive results.
# Tests used:
# Test in all cases: log2 ratio of Biotin-Ahx-Ub-VS probe labelling (fragment/DMSO); higher = less target engagement (more negative = stronger competition), active = hit call of the paper (q ≤ 0.05, log2 ratio ≤ -1)
# Conditions in all cases: compound concentration: 200 uM; treatment time: 3 h
# ALG13 = biological target: T1, ALG13 (UniProt Q9NP73)
# T1 sequence (whole entry): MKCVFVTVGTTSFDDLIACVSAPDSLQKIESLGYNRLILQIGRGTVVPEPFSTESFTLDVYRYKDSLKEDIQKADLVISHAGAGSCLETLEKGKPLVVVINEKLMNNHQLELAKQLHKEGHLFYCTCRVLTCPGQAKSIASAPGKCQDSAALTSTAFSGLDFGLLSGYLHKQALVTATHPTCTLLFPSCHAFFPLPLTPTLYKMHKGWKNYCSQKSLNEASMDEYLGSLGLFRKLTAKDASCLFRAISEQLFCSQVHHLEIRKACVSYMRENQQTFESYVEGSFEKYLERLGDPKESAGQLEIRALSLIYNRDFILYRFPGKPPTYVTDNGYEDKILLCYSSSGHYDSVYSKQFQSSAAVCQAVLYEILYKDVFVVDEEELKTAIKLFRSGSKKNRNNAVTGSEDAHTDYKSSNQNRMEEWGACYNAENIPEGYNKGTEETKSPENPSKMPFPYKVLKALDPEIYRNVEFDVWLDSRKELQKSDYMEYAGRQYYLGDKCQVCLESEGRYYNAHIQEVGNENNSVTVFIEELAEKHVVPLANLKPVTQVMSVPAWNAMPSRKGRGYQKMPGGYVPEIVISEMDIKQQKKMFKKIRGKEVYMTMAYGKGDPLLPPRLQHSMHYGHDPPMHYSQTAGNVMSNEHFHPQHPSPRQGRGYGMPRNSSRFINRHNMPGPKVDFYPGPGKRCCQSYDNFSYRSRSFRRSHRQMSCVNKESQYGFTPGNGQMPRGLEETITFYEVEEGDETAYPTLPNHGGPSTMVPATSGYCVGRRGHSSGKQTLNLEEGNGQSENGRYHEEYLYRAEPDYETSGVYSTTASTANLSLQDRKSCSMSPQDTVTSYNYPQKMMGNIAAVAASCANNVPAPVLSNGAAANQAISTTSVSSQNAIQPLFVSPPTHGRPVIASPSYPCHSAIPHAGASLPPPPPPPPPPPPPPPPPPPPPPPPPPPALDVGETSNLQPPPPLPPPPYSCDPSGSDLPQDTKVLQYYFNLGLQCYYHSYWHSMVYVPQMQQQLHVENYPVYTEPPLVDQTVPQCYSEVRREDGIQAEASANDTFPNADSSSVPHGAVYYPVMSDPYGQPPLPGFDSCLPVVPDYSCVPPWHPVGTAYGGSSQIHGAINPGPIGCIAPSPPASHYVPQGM
# Procedure, shortened: (§1)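 The table lists average log2 ratios of fragment over vehicle, from an unpaired t-test on global-median-normalised Spectronaut label-free quantities. Proteins with ≥2 unique peptides were used. Samples were HEK293T lysate (495 µg) treated in triplicate with fragment at 200 µM or vehicle for 3 h, then with Biotin-Ahx-Ub-VS (0.5 µM final) for 1 h, with labelled DUBs NeutrAvidin-enriched and run by diaPASEF LC-MS/MS.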
# ATXN3 = ATXN3 (UniProt P54252)
# Procedure, shortened: as §1
# BAP1 = biological target: T2, BAP1 (UniProt Q92560)
# T2 sequence (whole entry): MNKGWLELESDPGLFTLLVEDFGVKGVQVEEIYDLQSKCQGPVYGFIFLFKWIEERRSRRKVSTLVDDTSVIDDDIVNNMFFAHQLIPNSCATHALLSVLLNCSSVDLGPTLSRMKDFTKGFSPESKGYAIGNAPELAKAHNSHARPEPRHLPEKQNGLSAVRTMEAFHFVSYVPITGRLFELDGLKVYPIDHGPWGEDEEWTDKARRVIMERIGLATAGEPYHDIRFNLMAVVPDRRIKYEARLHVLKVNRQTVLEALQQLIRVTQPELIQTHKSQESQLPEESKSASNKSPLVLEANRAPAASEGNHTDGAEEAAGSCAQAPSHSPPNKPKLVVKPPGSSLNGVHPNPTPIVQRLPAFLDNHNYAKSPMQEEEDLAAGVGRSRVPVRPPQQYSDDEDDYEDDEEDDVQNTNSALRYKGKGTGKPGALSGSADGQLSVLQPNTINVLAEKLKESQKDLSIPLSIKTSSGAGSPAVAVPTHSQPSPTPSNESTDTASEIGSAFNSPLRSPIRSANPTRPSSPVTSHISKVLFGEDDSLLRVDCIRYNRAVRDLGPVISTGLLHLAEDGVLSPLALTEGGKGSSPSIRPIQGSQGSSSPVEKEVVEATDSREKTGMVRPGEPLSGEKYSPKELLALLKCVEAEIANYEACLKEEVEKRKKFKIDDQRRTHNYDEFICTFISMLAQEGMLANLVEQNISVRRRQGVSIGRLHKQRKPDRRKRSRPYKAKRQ
# Procedure, shortened: as §1
# EIF3F = EIF3F (UniProt O00303)
# Procedure, shortened: as §1
# EIF3H = EIF3H (UniProt O15372)
# Procedure, shortened: as §1
# FAM105A = biological target: T3, FAM105A (UniProt Q9NUU6)
# T3 sequence (whole entry): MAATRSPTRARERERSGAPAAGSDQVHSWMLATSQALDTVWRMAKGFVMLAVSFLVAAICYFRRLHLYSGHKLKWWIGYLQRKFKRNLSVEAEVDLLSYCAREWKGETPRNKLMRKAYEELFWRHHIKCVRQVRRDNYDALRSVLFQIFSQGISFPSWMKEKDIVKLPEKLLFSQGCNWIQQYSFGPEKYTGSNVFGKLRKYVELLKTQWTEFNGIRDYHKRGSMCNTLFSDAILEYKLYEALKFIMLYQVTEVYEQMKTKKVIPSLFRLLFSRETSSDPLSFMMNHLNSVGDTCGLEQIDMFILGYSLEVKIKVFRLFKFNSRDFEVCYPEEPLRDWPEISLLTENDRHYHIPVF
# Procedure, shortened: as §1
# OTUB1 = OTUB1 (UniProt Q96FW1)
# Procedure, shortened: as §1
# OTUD4 = biological target: T4, OTUD4 (UniProt Q01804)
# T4 sequence (whole entry): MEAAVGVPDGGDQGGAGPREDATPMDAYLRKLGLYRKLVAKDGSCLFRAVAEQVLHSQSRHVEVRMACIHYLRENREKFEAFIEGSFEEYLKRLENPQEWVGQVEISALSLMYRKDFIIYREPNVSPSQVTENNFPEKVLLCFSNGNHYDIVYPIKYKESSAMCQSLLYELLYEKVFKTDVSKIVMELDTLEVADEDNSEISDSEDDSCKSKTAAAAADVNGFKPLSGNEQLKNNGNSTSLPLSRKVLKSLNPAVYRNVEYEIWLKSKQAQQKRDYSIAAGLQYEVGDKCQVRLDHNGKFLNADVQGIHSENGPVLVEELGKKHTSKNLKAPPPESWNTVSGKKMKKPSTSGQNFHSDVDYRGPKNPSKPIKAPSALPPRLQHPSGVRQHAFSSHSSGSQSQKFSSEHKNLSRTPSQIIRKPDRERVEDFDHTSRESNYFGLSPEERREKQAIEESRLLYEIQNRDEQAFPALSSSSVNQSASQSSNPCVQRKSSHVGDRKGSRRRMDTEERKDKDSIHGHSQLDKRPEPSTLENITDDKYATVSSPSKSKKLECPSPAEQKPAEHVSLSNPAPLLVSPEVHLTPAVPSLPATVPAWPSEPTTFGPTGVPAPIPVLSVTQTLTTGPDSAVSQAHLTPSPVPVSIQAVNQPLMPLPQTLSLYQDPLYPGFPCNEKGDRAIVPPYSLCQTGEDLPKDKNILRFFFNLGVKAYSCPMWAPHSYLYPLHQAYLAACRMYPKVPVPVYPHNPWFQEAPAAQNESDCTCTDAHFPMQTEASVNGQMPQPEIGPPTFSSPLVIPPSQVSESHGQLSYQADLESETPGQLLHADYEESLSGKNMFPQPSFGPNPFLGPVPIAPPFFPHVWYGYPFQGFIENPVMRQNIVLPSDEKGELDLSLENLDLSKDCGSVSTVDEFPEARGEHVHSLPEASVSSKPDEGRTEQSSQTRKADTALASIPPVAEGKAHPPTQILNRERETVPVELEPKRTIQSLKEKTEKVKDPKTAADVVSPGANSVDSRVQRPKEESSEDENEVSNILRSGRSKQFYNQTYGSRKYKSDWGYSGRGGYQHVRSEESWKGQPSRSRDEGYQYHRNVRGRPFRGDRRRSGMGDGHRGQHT
# Procedure, shortened: as §1
# OTUD5 = biological target: T5, OTUD5 (UniProt Q96G74)
# T5 sequence (whole entry): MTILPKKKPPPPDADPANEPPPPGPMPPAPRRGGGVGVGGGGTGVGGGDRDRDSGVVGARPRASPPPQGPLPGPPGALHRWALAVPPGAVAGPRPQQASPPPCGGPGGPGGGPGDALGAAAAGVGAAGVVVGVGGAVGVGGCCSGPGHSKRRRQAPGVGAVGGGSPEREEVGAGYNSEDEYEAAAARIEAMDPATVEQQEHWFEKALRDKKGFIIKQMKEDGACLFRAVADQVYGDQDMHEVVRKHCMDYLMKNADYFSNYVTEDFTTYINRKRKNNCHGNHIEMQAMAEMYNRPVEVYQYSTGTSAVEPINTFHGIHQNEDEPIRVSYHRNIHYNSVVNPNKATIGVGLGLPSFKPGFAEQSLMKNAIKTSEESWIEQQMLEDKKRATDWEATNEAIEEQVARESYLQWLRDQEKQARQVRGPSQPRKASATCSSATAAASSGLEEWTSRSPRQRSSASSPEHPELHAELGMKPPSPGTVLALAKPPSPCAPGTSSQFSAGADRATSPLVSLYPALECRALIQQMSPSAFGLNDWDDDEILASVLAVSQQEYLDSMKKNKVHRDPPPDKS
# Procedure, shortened: as §1
# Chain of ATXN3 (P54252 whole entry): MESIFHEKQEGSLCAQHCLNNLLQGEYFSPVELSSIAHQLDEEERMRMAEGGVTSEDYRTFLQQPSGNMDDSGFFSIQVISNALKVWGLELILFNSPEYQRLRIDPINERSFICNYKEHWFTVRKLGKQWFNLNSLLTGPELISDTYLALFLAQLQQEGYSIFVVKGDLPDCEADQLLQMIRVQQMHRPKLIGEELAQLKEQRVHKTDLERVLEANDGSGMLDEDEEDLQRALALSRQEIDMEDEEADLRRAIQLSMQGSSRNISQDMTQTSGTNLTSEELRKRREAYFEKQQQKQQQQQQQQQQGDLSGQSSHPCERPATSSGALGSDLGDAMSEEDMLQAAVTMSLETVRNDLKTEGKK
# Chain of EIF3F (O00303 whole entry): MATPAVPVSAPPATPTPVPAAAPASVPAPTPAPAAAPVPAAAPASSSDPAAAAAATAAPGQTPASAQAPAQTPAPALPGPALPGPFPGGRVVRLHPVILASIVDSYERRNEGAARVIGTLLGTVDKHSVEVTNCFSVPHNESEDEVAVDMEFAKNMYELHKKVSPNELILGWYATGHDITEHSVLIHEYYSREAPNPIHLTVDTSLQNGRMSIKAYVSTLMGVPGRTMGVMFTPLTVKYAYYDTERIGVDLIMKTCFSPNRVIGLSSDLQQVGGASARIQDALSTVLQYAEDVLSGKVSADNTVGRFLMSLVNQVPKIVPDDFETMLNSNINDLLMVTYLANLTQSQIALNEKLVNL
# Chain of EIF3H (O15372 whole entry): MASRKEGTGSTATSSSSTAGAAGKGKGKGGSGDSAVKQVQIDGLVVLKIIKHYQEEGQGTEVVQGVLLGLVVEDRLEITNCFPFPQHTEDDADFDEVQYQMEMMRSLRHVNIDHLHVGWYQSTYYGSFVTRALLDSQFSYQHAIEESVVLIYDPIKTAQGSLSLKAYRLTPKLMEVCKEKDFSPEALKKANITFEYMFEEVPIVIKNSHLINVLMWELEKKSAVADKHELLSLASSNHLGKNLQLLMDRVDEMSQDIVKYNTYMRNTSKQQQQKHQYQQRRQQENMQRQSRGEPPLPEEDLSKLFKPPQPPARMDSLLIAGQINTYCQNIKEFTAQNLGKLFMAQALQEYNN
# Chain of OTUB1 (Q96FW1 whole entry): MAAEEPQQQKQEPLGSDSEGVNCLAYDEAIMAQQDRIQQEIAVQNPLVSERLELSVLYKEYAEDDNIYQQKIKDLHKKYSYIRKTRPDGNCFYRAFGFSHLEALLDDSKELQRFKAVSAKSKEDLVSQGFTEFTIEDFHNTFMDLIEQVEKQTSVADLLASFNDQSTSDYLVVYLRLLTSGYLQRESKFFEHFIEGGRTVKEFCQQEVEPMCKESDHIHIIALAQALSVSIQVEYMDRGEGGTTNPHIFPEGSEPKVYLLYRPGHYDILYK
Structure (SMILES),log2 ratio of Biotin-Ahx-Ub-VS probe labelling (ALG13),log2 ratio of Biotin-Ahx-Ub-VS probe labelling (ATXN3),log2 ratio of Biotin-Ahx-Ub-VS probe labelling (BAP1),log2 ratio of Biotin-Ahx-Ub-VS probe labelling (EIF3F),log2 ratio of Biotin-Ahx-Ub-VS probe labelling (EIF3H),log2 ratio of Biotin-Ahx-Ub-VS probe labelling (FAM105A),log2 ratio of Biotin-Ahx-Ub-VS probe labelling (OTUB1),log2 ratio of Biotin-Ahx-Ub-VS probe labelling (OTUD4),log2 ratio of Biotin-Ahx-Ub-VS probe labelling (OTUD5)
O=C(CCl)NCc1ccc(Cl)cc1,0.0638,-0.168,-2.74 (active),0.0714,-0.105,-0.347,0.0283,0.0745,-0.00631
Cc1nc(CN2CCN(C(=O)CCl)CC2)cs1,0.271,-0.309,-0.469,-0.26,0.0747,0.151,0.0298,-0.0355,-0.265
O=C(CCl)N1CCCC1c1ccsc1 (stereo not given),-0.0335,-1.15 (active),-3.75 (active),0.0507,0.2,0.313,-0.142,-0.382,-0.65
O=C(CCl)Nc1cc(Cl)ccc1-n1cncn1,0.0898,-0.881,-3 (active),-0.457,0.376,0.14,-0.487,-0.779,-1.05 (active)
O=C(CCl)Nc1ccc(F)cc1F,0.182,-0.351,-2.82 (active),-0.155,0.108,0.102,-0.293,-0.268,-0.5
O=C(CCl)NC(Cn1ccccc1=O)c1ccccc1 (stereo not given),0.152,-0.00539,-1.18 (active),0.0892,-0.0521,0.0796,-0.3,-0.122,-0.104
O=C(CCl)NCC1(c2ccccc2)CC1,-1.4 (active),0.0359,-1.15 (active),-0.053,0.176,-0.0439,0.0757,-0.368,-0.335
Cc1cccc(NC(=O)[C@@H]2CCCN2C(=O)CCl)n1,0.103,-0.532,-0.719,-0.372,0.0856,0.18,-0.512,-0.432,-0.514
CCC1c2ccsc2CCN1C(=O)CCl (stereo not given),0.127,-0.424,-0.48,-0.262,0.089,0.09,0.0848,-0.658,-1.15 (active)
Cc1nc(CC2CCN(C(=O)CCl)CC2)no1,-0.358,-1.02 (active),-1.08,-0.302,-0.111,-0.155,-0.686,-0.753,-0.888
O=C(CCl)NCCc1ccc(F)cc1,-0.037,-0.166,-1.07 (active),0.0338,0.194,-0.364,-0.291,-0.143,-0.544
CC(=O)Nc1ccc(NC(=O)CCl)cc1,0.0593,-0.656,-3.42 (active),-0.081,-0.182,-0.285,-0.24,-0.296,-0.406
Cl.O=C(CCl)NCc1cc2c(nc1O)CCCC2,-0.00624,-0.358,-1.87 (active),0.116,0.0749,0.13,-0.044,-0.437,-0.468
O=C(CCl)NCc1ccc2c(c1)OCO2,0.0126,0.173,-3.05 (active),-0.126,-0.0114,-0.111,-0.278,-0.266,0.0579
C/C(=C\CNC(=O)CCl)c1cnn(C)c1.Cl,0.0802,-0.277,-1.56 (active),-0.217,0.0454,0.298,-0.376,0.00615,-0.115
